# Chronic BCR inh: chronic active BCR signaling inhibition; ABC-DLBCL IkBa-CBG/CBR reporter, luminescence ratio, 4 h; 340,000 compounds, 0.05% hits; Potency, µM (highest dose often 46.1 µM), for the others: at the highest dose activity change, negative = inhibition, usual class: inhibitors; active means well fitted inhibition curve with a large enough effect in the signal ratio, with a control signal flat, not every such curve was filed as active; inconclusive means small, poorly fitted or top-dose-only effect, or effect the other way, or a change in a side signal; the % refers to the signal ratio;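 further: plate controls were basal doxycycline-induced cells for no effect and cells given 10 µM MG132 for full effect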
#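 Concentration-response series (up to 46 uM) were applied to TMD8 dual-reporter cells for 4 h at 37C with doxycycline. Green/red ratio, after filter-overlap correction, defined %Activity; red signal alone was normalised to basal cells and zero luminescence.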
# a7 integrin act: activates integrin-mediated alleviation for muscular dystrophy | alpha7betagal myoblasts, beta-gal FDG fluorescence, 48 h | Potency, µM (series often up to 38.3 µM), without a hit: at the highest dose activation, hits mostly activators | 350,000 compounds, 0.064% hits | AID 624291;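 further: 100% = response of the positive control SU9516; nearly all actives have a fitted effect of over 60% in size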
#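 Alpha7betagal+/- myoblasts (passage 13) were plated 16-24 hr, then exposed to compounds (1:260 dilution of DMSO stock) for 48 hours at 37C. After MPER lysis, β-galactosidase reporter activity was read as FDG fluorescence (ex 480/em 540) after 30 minutes.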
# uPA surface inh: blocks generation of uPA at the cell surface. 330,000 compounds, 0.31% hits. Potency, µM (doses to about 38.3 µM), for inactives: at the highest dose activity change, negative = inhibition, most hits filed as inhibitors. cell surface uPA generation assay, qHTS; active means well fitted inhibition curve with a large enough effect; inconclusive means small, poorly fitted or top-dose-only effect; inactive means no such curve, though single readings can be large or run the other way; tested in mouse RAW 264.7 cells; further: on the % scale 0 is the no-effect control and ±100 the full control effect; nearly all actives have a fitted effect of over 55% in size
# RORgamma inh: ROR gamma (mouse) transcription inhibition | P51450 | Drosophila S2 Gal4-RORgamma UAS-luciferase reporter, 20 h | Potency, µM (top dose mostly 53.6 µM), for the others: at the top dose activity change, negative = inhibition, usual class: inhibitors | 310,000 compounds, 5.4% hits; further: on the % scale 0 is the no-effect control and ±100 the full control effect; nearly all actives have a fitted effect of over 60% in size
# Target sequence (P51450 whole entry, looked up, the tested form may be a part): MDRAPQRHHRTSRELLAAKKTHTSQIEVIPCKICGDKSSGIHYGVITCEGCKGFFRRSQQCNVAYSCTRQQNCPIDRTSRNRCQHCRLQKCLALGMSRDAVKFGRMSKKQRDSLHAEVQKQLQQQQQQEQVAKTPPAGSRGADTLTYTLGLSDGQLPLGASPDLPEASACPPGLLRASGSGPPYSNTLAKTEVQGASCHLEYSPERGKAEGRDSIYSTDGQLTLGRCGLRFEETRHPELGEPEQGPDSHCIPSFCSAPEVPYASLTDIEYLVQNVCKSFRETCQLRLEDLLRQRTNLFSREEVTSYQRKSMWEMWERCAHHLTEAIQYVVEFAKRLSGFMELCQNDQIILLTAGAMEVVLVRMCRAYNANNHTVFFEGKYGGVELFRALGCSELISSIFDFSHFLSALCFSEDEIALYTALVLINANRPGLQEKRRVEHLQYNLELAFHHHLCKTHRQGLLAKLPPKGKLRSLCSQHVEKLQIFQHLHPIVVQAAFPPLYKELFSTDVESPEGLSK
#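 Luminescence from a UAS-regulated Photinus luciferase reporter in stably transfected Drosophila Schneider cells is measured; decreased signal marks ROR gamma inhibition. Fusion expression is induced by 700 uM copper sulfate for 20 hr.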
# Gal4-VP16 FLuc: Gal4-VP16 reporter inhibition counter-screen | Drosophila S2 Gal4-VP16 UAS-luciferase, luminescence, 20 h | Potency, µM (highest dose often 53.6 µM), for inactives: at the top dose activity, negative = inhibition, actives largely listed as inhibitors | 310,000 compounds, 3.5% hits | AID 2546;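 further: Gal4-VP16 expression switched on by copper sulfate through the metallothionein promoter; on the % scale 0 is the no-effect control and ±100 the full control effect; nearly all actives have a fitted effect of over 50% in size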
# Mito fusion act: mitochondrial division inhibition or fusion activation; S. cerevisiae fusion-defective mutant growth rescue, CellTiterGlo 48 h; Potency, µM (top dose mostly 46.1 µM), without a hit: at the top dose growth rescue (activation), hits mostly activators; 320,000 compounds, 0.23% hits; AID 485298; further: % of control where 0% means no effect; nearly all actives have a fitted effect of over 45% in size
#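 Yeast fusion mutant, YPEG (non-fermentable carbon), compound, 48 h at 37C non-permissive; CellTiterGlo added, 10 min RT, luminescence read. Rescued growth = division inhibition.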
# The depositor's hits bear a star; ? = inconclusive; . = no result shown; [ ] = another dose, or the depositor's remark. Most compounds without a hit are left out; they make up all but 5.5% or so of the library. Unless noted, the call rests on the fitted dose curve; in most records, active means well fitted curve in the direction sought with a large enough effect; inconclusive means small, poorly fitted or top-dose-only effect, or another doubt; inactive means no such curve, though single readings can be large; an effect the other way counts as inactive or inconclusive. Potency means the concentration at half of the fitted maximal effect.
SMILES,Chronic BCR inh,a7 integrin act,uPA surface inh,RORgamma inh,Gal4-VP16 FLuc,Mito fusion act
O=C(NC(=S)Nc1ccccc1N1CCOCC1)c1ccccc1F,?,24%,13%,13µM*,20µM*,-20%
CC(C)[C@H](NC(=O)c1ccccc1Cl)C(=O)Nc1nc(-c2ccccn2)cs1,?,-37%,-1%,7.9µM*,?,-9%
CCOC(=O)C1(Cc2cccc(OC)c2)CCN(Cc2cccnc2)CC1,?,15%,1%,11µM*,-18%,-2%
CCCCNC(=O)N1CCN(C(c2ccccc2)c2ccccc2)CC1,-2%,-18%,-8%,-39%,13%,18µM*
CN(C)/[N+]([O-])=N/Oc1cc(ON=[N+]([O-])N2CCN(c3ncccn3)CC2)c([N+](=O)[O-])cc1[N+](=O)[O-],.,.,.,21%,24%,.
O=C(NC1CCCCC1)NS(=O)(=O)c1ccc2c(c1)CCC2,.,11%,4%,.,.,.
CCc1nc(Oc2cccc(F)c2)c2oc3ccccc3c2n1,13%,.,.,.,.,.
O=C(Nc1ccncc1)C1CCN(S(=O)(=O)c2ccc(Cl)c(C(F)(F)F)c2)CC1,1%,?,11µM*,.,.,-9%
COc1cc(C=O)ccc1O,.,.,.,8%,4%,.
COc1ccc(F)cc1S(=O)(=O)NCCCn1ccnc1,1%,-16%,3%,.,.,1%
COc1ccc(C(=O)OCC(=O)NCc2ccco2)cc1OC,?,-8%,-2%,-25%,0%,-3%
O=C(CSc1nnc(-c2cnccn2)n1Cc1ccco1)c1ccc(Cl)cc1,0%,-30%[7.66 µM],-9%,10µM*,?,9%
CCCCCCCCCCCCCCNCCO,.,.,.,13%,0%,.
CC12CC3(C)CC(C)(C1)CC(C(=O)NCC(=O)O)(C2)C3,6%,-6%,-3%,28%,3%,-1%
Cc1ccc(OC(C)C(=O)Nc2ccncc2)cc1 (centres undefined),5%,-21%,1%,?,18µM*,2%
COc1ccc(OC)c(N=C2C(=O)Nc3ccccc32)c1,0%,14%,4%,?,-1%,-2%
COc1ccc(/C=C2/Sc3ccc(C(=O)NCCN4CCCCCC4)cc3NC2=O)cc1,10%,-81%,2%,?,20µM*,-3%
CCOC(=O)Cn1c(CN2CCc3ccccc3C2)nc2c1c(=O)n(C)c(=O)n2C,?,-7%,-12%,-31%,4µM*,-7%
C[C@H](O/N=C1/[C@H]2O[C@@H]2[C@@H](O)[C@H]2[C@H]1CCn1c(=O)n(-c3ccccc3)c(=O)n12)c1cn([C@H](CO)Cc2ccccc2)nn1,.,.,.,11%[10 µM],6%[10 µM],.
COC1=CC(=O)c2ccccc2C1=O,?,-50%,5µM*,.,.,.
COc1ccc(CNC(=O)C[C@H]2C(=O)N(C3CCCCC3)C[C@@H]2Cc2ccccc2)cc1,-13%,-8%,1%,-27%,10%,1%
CC(=O)N1CCC2(CC1)CCN(c1ccccn1)CC2,.,.,.,8%,28%,.
O=C(NN=C1CCCC1)c1ccc([N+](=O)[O-])cc1,?,24%,6%,11µM*,0%,-5%
COc1ccc(-c2c(O)c3c(OC)c4c(cc3oc2=O)OC(C)(C)CC4)cc1,.,.,.,-1%,-12%,.
O=C1c2ccccc2-c2nnc(-c3ccc(F)cc3)cc21,0%,11%,-16%,3%,-6%,-3%
SMILES,Chronic BCR inh,a7 integrin act,uPA surface inh,RORgamma inh,Gal4-VP16 FLuc,Mito fusion act
Cn1cc(CN2CCC(N3CCNC(=O)CC3)CC2)c(-c2ccccc2F)n1,6%,-24%,1%,6%,6%,0%
CCOC(=O)c1ccc(NC(=O)Nc2ncc(Cl)cc2Cl)cc1,-18%,.,.,2%,-2%,-2%
COc1cccc(/C=C(\C#N)C(=O)Nc2ccc(NC(C)=O)cc2)c1OC,-5%,.,.,.,.,.
COc1ccc(NC(=S)Nc2cccc(S(=O)(=O)N3CCCCC3)c2)cc1,-1%,-13%,10%,18µM*,?,-6%
Cc1nnc(NC(=O)c2ccc3ccccc3n2)s1,?,17%,?,2.8µM*,7.1µM*,1%
Nc1nc2ccccc2n1C(=O)c1cccs1,?,5%,-6%,0.89µM*,2.8µM*,1%
S=C(Nc1ccccc1Cl)NC1CCCCCC1,6%,-50%,-17%,3.5µM*,10µM*,0%
Fc1ccccc1/C=N/n1c(COc2ccccc2)n[nH]c1=S,-11%,-14%,2%,6.3µM*,?,-26%
Cc1cc(C)cc(C(=O)NC(=S)Nc2ccc(Cc3ccncc3)cc2)c1,?,2%,-14%,7.9µM*,?,12%
CC1Oc2ccccc2C=C1/C=N/NC(=O)c1ccccc1 (centres undefined),?,4%,-14%,-15%,?,?
C=C(C(=O)c1ccccc1)C(C)CC(=O)c1ccccc1 (centres undefined),?,-44%,-2%,?,18µM*,1%
O=C(N/N=C\c1ccc([N+](=O)[O-])s1)C1COc2ccccc2O1 (centres undefined),7%,-17%,?,3.5µM*,2.8µM*,-23%
COc1ccc(OC)c(C(=O)c2ccccc2)c1,-6%,-4%,-6%,?,3%,1%
Cc1cc(NC(=S)Nc2ccccc2)ccc1Br,?,-1%,-19%,10µM*,?,-13%
O=C(Cc1ccc([N+](=O)[O-])cc1)NCC1CCCO1 (centres undefined),5%,11%,-7%,-12%,8%,-3%
O=C(COc1ccccc1)NC1=NCCS1,?,-5%,7%,-20%,11%,-4%
OCCNCCCCSc1ccc(Cl)cc1,0%,-50%,8.9µM*,-19%,1%,-6%
CNc1nc(-c2ccoc2)nc2ccccc12,.,.,.,?,-8%,.
